# Laboratory results published in PubChem BioAssay.
# Activity calls are given as the source filed them. Unless noted, no rule for the calls is given here.
# Tests used:
# [1] = modifiers of HSF1 nuclear foci, imaging, Selleck Cancer Library (AID 1347162; in the data active = plate-normalised HSF1 focus index below about 0.46); conditions: human cells, at 10 µM; SSMD: measured here: HSF1 foci SSMD mean; cell count: measured here: cell number; plate-normalised HSF1 focus index: stronger effect = lower value
# [2] = inhibitors of Cryptococcus chitosan production, flow cytometry, Cibacron Brilliant Red staining (AID 1347148); conditions: Cryptococcus neoformans chitosan, stronger effect = lower value; at 10 µM unless noted;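 also: compound exposure lasted three days at 37 degrees C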
# [3] = hESC survival regulators, cell-based (AID 493140); conditions: human embryonic stem cell survival screen; stronger effect = higher value;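 also: cells exposed to compounds for four days before counting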
# [4] = phospholipid biosynthesis inhibitors in animal cells, primary screen, cell-based, LOPAC library, screen 4 (AID 1347384); conditions: phospholipid biosynthesis inhibition screen, at 10 µM
# [5] = liver-stage malaria parasite growth inhibition, primary screen, cell-based, HepG2, luciferase luminescence, HepG2 viability (AID 624349; in the data active = parasite load remaining mostly below about 12%, no sharp cut-off; inactive = mostly above about 10%;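 also: 100% = mean of DMSO negative control wells on the same plate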); conditions: P. berghei liver stage in HepG2, luciferase luminescence, concentration not given here; parasite load remaining: stronger effect = lower value; viability: measured here: HepG2 viability without parasites
compound,measurement,setting,value
CO[C@H]1/C=C\C=C(/C)C(=O)NC2=CC(=O)C(NCCN(C)C)=C(C[C@@H](C)C[C@H](OC)[C@H](O)[C@@H](C)/C=C(\C)[C@@H]1OC(N)=O)C2=O,SSMD,[1],3.16
same,cell count,[1],7300
same,plate-normalised HSF1 focus index,[1],1.12 (inactive)
COC(=O)C1=C(C)NC(C)=C(C(=O)OCCSc2ccccc2)[C@H]1C,fold fluorescence,[2],8.74 [at 138.3 µM] (inactive)
O=C(O)CCC/C=C\C[C@H]1[C@H](/C=C/[C@H](O)COc2cccc(Cl)c2)[C@@H](O)C[C@H]1O,fold fluorescence,[2],4.34 (inactive)
CC[C@@H](C(=O)[C@@H](C)[C@@H](O)[C@H](C)[C@@H]1O[C@@H]([C@@H](CC)C(=O)O)CC[C@@H]1C)[C@H]1O[C@]2(C=C[C@@H](O)[C@]3(CC[C@@](C)([C@H]4CC[C@](O)(CC)[C@H](C)O4)O3)O2)[C@H](C)C[C@@H]1C,SSMD,[1],4.08
same,cell count,[1],7580
same,plate-normalised HSF1 focus index,[1],1.26 (inactive)
O=C1Nc2ccc(-c3cccnc3)cc2/C1=C/c1ccc[nH]1,SSMD,[1],-1.39
same,cell count,[1],7060
same,plate-normalised HSF1 focus index,[1],0.916 (inactive)
Nc1ncnc2c1c(I)cn2C1OC(CO)C(O)C1O (stereo not given),survival,[3],7.5 (inactive)
same,fold fluorescence,[2],3.83 [at 127.5 µM] (inactive)
COc1cc2c3cc1Oc1c(OC)c(OC)cc4c1[C@H](Cc1ccc(OC(=O)c5ccc([N+](=O)[O-])cc5)c(c1)Oc1ccc(cc1)C[C@H]3N(C)CC2)N(C)CC4,fold fluorescence,[2],5.83 [at 66 µM] (inactive)
O=C(O)c1ccc(-c2c3nc(c(-c4ccc(C(=O)O)cc4)c4ccc([n-]4)c(-c4ccc(C(=O)O)cc4)c4nc(c(-c5ccc(C(=O)O)cc5)c5ccc2[n-]5)C=C4)C=C3)cc1.[Mn+3],fold fluorescence,[2],4.93 [at 57 µM] (inactive)
C=C1CC[C@@H](O)C/C1=C/C=C1\CCC[C@]2(C)[C@@H]1CC[C@H]2[C@@H](C)CCCC(C)(C)O,fold fluorescence,[2],5.68 (inactive)
COC(=O)[C@H](CCCN=C(N)N)NS(=O)(=O)c1ccc(C)cc1,SSMD,[1],1.44
same,cell count,[1],7120
same,plate-normalised HSF1 focus index,[1],1.08 (inactive)
CCCCC/C=C\C=C\[C@@H](O)CCCCCCCC(=O)O,survival,[3],108 (inactive)
same,fold fluorescence,[2],5.71 [at 1 µM] (inactive)
CCCCCCCCCCCCCCCCCCOP(=O)(O)OC1CC[N+](C)(C)CC1,SSMD,[1],-3.23
same,cell count,[1],7160
same,plate-normalised HSF1 focus index,[1],0.793 (inactive)
C=C1/C(=C/C=C2\CCC[C@]3(C)[C@@H]([C@H](C)/C=C/[C@@H](C)C(C)C)CC[C@@H]23)C[C@@H](O)C[C@@H]1O,SSMD,[1],1.3
same,cell count,[1],6600
same,plate-normalised HSF1 focus index,[1],1.07 (inactive)
CCOc1ncc(S(=O)(=O)N2CCN(CC)CC2)cc1-c1nc2c(CC)n(CCOC)nc2c(=O)[nH]1,outcome,[4],inactive
CCOC(=O)C1=C(O)C(=O)N(c2ccccc2)C1,SSMD,[1],2.7
same,cell count,[1],7070
same,plate-normalised HSF1 focus index,[1],1.16 (inactive)
O=C1c2ccccc2-c2nc3nonc3nc21,SSMD,[1],-15
same,cell count,[1],3090
same,plate-normalised HSF1 focus index,[1],0.229 (active)
CO[C@H]1C[C@@H]2CC[C@@H](C)[C@@](O)(O2)C(=O)C(=O)N2CCCC[C@@H]2C(=O)OC([C@H](C)C[C@@H]2CC[C@@H](OC(=O)C(C)(CO)CO)[C@H](OC)C2)CC(=O)[C@H](C)/C=C(\C)[C@@H](O)[C@@H](OC)C(=O)[C@H](C)C[C@H](C)/C=C/C=C/C=C/1C (stereo not given in full),outcome,[4],inactive
O=c1c2ccccc2[nH]c(=S)n1CCN1CCC(=C(c2ccc(F)cc2)c2ccc(F)cc2)CC1,parasite load remaining,[5],40.1% (inactive)
same,viability,[5],100%
same,SSMD,[1],4.04
same,cell count,[1],6860
same,plate-normalised HSF1 focus index,[1],1.24 (inactive)
Nc1ncnc2c1ncn2[C@@H]1O[C@H](COP(=O)(O)CP(=O)(O)OP(=O)(O)O)[C@H](O)C1O (stereo not given in full),outcome,[4],inactive
CC1=NN(c2cccc(C(=O)O)c2)C(=O)/C1=C\c1ccc(-c2ccc(Cl)c(C(=O)O)c2)o1,outcome,[4],inactive
NC(=O)c1cc[n+](CC2=C(C(=O)O)N3C(=O)[C@@H](NC(=O)[C@@H](c4ccccc4)S(=O)(=O)O)[C@H]3SC2)cc1,outcome,[4],inactive
N#C/C(=C1/Nc2ccccc2S1)c1ccnc(NCCc2cccnc2)n1,parasite load remaining,[5],18.8% (inactive)
same,viability,[5],85.6%
same,SSMD,[1],2.72
same,cell count,[1],6770
same,plate-normalised HSF1 focus index,[1],1.16 (inactive)
CCN(CC)c1ncnc2c1ncn2[C@@H]1O[C@H](COP(=O)(O)OP(=O)(O)C(Br)(Br)P(=O)(O)O)[C@@H](O)[C@H]1O,outcome,[4],inactive
CCCCCc1ccc(/C=C/C(=O)Nc2cc(Cl)ccc2C(=O)O)cc1,outcome,[4],inactive
